RmlCD inh mix: RmlC and RmlD coupled enzyme inhibitors, primary screen, biochemical, 384-well, compound mixtures, retest. inhibition, % at 5.5 µM. 110,000 tested, 0.39% active. RmlC/RmlD coupled enzyme inhibition, 384-well mixture HTS. AID 1532, 2009; in the data active means inhibition above about 30%, passing the limit was not always enough
YopH PTP inh: YopH tyrosine phosphatase inhibitors, primary screen, biochemical, fluorescence Ex485/Em525. inhibition, % (concentration not given with the values). YopH tyrosine phosphatase [Yersinia enterocolitica]. AID 898, 2007. 140,000 tested, 0.16% active; in the data active means inhibition above about 50%
Active calls of the source: *; ? = inconclusive; / = not tested or not shown. Sampled rows, rich in hits. Any-hit rate of the full collection: about 0.41%.

SMILES | RmlCD inh mix | YopH PTP inh
Cn1c(SCC(=O)n2c3c(c4ccccc42)CCCC3)nnc1-c1ccccc1 | 0.2 | 4.8
CCOC(=O)C(NC(=O)Nc1ccccc1)(OCC)C(F)(F)F (stereo unspecified) | 3.3 | 53.0*
Cc1ccc2nc(-c3cccc(S(=O)(=O)N(C)C)c3)cn2c1 | 9.6 | -31.3
COc1ccc(C2C=C(c3ccccc3)Nc3nc(CCCO)nn32)cc1 (stereo unspecified) | 23.9 | -27.6
COCCN(C(=O)c1cccc(OC)c1)c1nnc(-c2ccncc2)s1 | -36.2 | -50.8
CC1=CC(=C(C#N)c2nc3ccccc3s2)C=C(C)N1c1ccc(F)cc1 | / | 65.2*
OCCNc1nc(Nc2cc(Cl)ccc2OC2CCCC2)nc(N2CCCC2)n1 | -10.8 | /
COc1ccc(NC(=O)N2CCCC(C(=O)NC(C)C)C2)cc1 (stereo unspecified) | -12.0 | -30.4
O=C(COC(=O)C12CC3CC(CC(C3)C1)C2)Nc1ccc([N+](=O)[O-])cc1Cl | / | -26.3
O=C(c1ccc2nc3ccccc3c(=O)n2c1)N1CCN(Cc2ccc3c(c2)OCO3)CC1 | 30.6* | -11.3
CCOc1ccc(-c2nc(C#N)c(NCC3CCCO3)o2)cc1 (stereo unspecified) | 5.0 | -12.5
Cc1nc2ccccc2c(=O)n1NC(=O)c1c(O)c2c(n(CC(C)C)c1=O)CCCC2 | 3.7 | 83.6*
NC(=O)CC(NC(=O)Cc1ccc(Br)cc1)c1ccc(NCCc2ccccc2F)c([N+](=O)[O-])c1 (stereo unspecified) | -6.0 | /
COc1cc(NC(=O)c2ccc3c(c2)OCO3)c2ncccc2c1 | -17.3 | -31.8
O=C(Cc1ccccc1)Nc1cccc(N2C(=O)C=CC2=O)c1 | / | -19.0
Cc1ccc(Oc2ccc(-c3nc(N)nc(N)n3)cc2)cc1C | -3.5 | -29.8
CCCCCCNc1nc(-c2ccc(OC)cc2)c(CCC(=O)O)s1 | / | -25.6
O=C1c2ccccc2C(=O)c2c1cccc2N1CCOCC1 | / | -25.4
CCc1cc[n+](C2=C([O-])c3ccccc3C(=O)/C2=N\S(=O)(=O)c2cccs2)cc1 | / | 68.5*
CC1CCCCN1C(=O)Cn1cc(/C=C2/C(=O)Nc3ccccc32)c2ccccc21 (stereo unspecified) | 9.2 | 7.6
Cc1cccn2c(=O)c3cc(C(=O)NCC4CCCO4)c(=N)n(Cc4cccnc4)c3nc12 (stereo unspecified) | 36.6* | -2.0
O=C1C(Nc2ccccc2)=C/C(=N/S(=O)(=O)c2cccs2)c2ccccc21 | / | -12.8
COc1cccc(-c2nc(CS(=O)(=O)CC(=O)N3CCc4ccccc4C3)c(C)o2)c1 | 11.7 | 80.3*
CCCN1CCCc2cc(CN)ccc21 | 1.0 | 84.2*
CCn1nnnc1-c1ccc(OC)c(S(=O)(=O)Nc2ccc(C(=O)OC)cc2)c1 | -12.8 | -7.0
SMILES | RmlCD inh mix | YopH PTP inh
COc1ccc(O)c(C(C)(C)C)c1 | 10.9 | /
CCCC(=O)Nc1cc(OC)c(OC)cc1C(=O)O | -9.1 | -29.1
COC(=O)c1cc(C)nc(N)c1C#N | 27.7 | -2.6
COc1ccc(OC)c(NC(=O)Cn2c(=O)n(CC(=O)NCc3ccco3)c(=O)c3ccccc32)c1 | 1.1 | -14.1
COc1ccc(OC)c(NC(=O)c2cc(-c3ccc(C)cc3O)n[nH]2)c1 | 2.3 | 91.6*
COc1ccc(CN2C(=O)c3ccccc3C(/C=N/OCc3ccc(Cl)cc3)C2=O)cc1 (stereo unspecified) | -33.5 | -6.2
CCOc1cc(CNc2ccc(S(N)(=O)=O)cc2)cc(Cl)c1OC | / | -25.4
O=C1CCCC2=C1C1(O)C(=O)c3ccccc3C1(O)O2 (stereo unspecified) | 13.9 | 98.8*
CCN(CC)c1ccc(NC(=O)c2cccc(OC)c2)c(C)c1 | 7.4 | 50.7*
Nc1ccc(-n2nncc2-c2ccc(Cl)cc2)cc1 | -3.1 | 0.1
CC1CCN(c2nc(Cl)nc(Nc3ccc([N+](=O)[O-])cc3)n2)CC1 | / | -31.3
CCOc1ccc(C(=O)NCc2ccccn2)cc1 | -30.6 | -37.9
C=CCOC(=O)C1=C(C)NC2(O)c3ccccc3C(=O)C12O (stereo unspecified) | 2.1 | 77.6*
CCc1cc2c(CN3CCN(C)CC3)cc(=O)oc2cc1O | -1.9 | -45.5
Cc1cc(C)c2c(n1)nn1c(NCCOCCO)cc(C)nc21 | 44.1* | -23.0
C=CCn1c(-c2cc(OC)c(OC)c(OC)c2)n[nH]c1=S | 3.2 | 1.8
CCSc1nnc(NC(=O)COc2ccc3ccccc3c2)s1 | 87.4 | -11.9
CCCCc1cc(=O)oc2c(CN3CCCC3)c(O)ccc12 | ? | -30.6
O=C(CN1CCN(Cc2ccccc2)CC1)N1CCCc2c1c(=O)oc1ccc(O)cc21 | / | 18.0
COc1c(OC2OC(C(=O)O)C(O)C(O)C2O)cc(O)c2c(=O)cc(-c3ccccc3)oc12 (stereo unspecified) | -10.1 | -48.1
CC(C)Oc1ccc(C(=O)NC2(C(F)(F)F)NC(=O)N(CCCc3ccccc3)C2=O)cc1 (stereo unspecified) | / | -25.4
O=C1CCC/C(=N/NC(=O)c2ccc(CN3c4cccc5cccc(c45)S3(=O)=O)cc2)C1 | / | -11.3
Cc1ccc(NC(=O)c2ccnc(C(C)(C)C)c2)cc1 | 4.4 | 68.3*
